The subject of assay [1] is Hek293T. Description: Primary qHTS to identify gynecologic anti-cancer compounds using libraries of approved drugs and bioactive compounds (AID 1345084). Further: on the % scale 0 is the no-effect control and ±100 the full control effect; nearly all actives have a fitted effect of over 55% in size. Particulars: Gynecologic cancer cell panel viability, ATPlite luminescence, 48 h, control line for the selectivity index; series mostly up to 57.5 µM. In short, it runs like this:
(§1)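 Five-concentration response, 48 h; readout is ATP-driven luciferase luminescence.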
(In general: Quantitative high-throughput screening tests each substance at several concentrations.)

The test system of assay [2] is JEG-3. The assay is described as above. Particulars: Gynecologic cancer cell panel viability, ATPlite luminescence, 48 h; series mostly up to 57.5 µM. In short, it runs like this:
as §1

Assay [3] deals with OV90. Described as above. Particulars: Gynecologic cancer cell panel viability, ATPlite luminescence, 48 h; series mostly up to 57.5 µM. A digest of the protocol:
as §1

For assay [4], the system named is PA-1. The assay is described as above. Particulars: Gynecologic cancer cell panel viability, ATPlite luminescence, 48 h; series mostly up to 57.5 µM. A digest of the protocol: as §1
Assay [5] relates to SKOV3. The assay is described as above. Particulars: Gynecologic cancer cell panel viability, ATPlite luminescence, 48 h; series mostly up to 57.5 µM. In short, it runs like this:
as §1
(In general: In ATP-based viability assays light output follows the ATP content of the culture.)

Assay [6] deals with Tov-21-G. Described as above. Particulars: Gynecologic cancer cell panel viability, ATPlite luminescence, 48 h; series mostly up to 57.5 µM. A digest of the protocol:
as §1

In assay [7] the test system is Tov112D. The description is as above. Particulars: Gynecologic cancer cell panel viability, ATPlite luminescence, 48 h; series mostly up to 57.5 µM. A digest of the protocol: as §1
Assay [8] is described as follows: Drug repurposing screens with cells derived from glioblastoma tumor samples (AID 1345199). Further: nearly all actives have a fitted effect of over 40% in size. Further: potency means the concentration at half of the fitted maximal effect. On activity, negative = cell killing: on the % scale 0 is the no-effect control and ±100 the full control effect. Particulars: GBM patient neurospheres viability, ATP luminescence, 48 h. A digest of the protocol: (§2)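 Primary testing used CD133+ neurospheres from four GBM patients, seven concentrations, 48 h exposure and ATP-based viability; confirmation added three slower-growing patient lines.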

For assay [9], the system named is astro. The assay is described as above. Particulars: viability, ATP luminescence, 48 h; series mostly up to 45.9 µM. A digest of the protocol:
as §2

Assay [10] is described as follows: qHTS assay for small molecule activators of the human pregnane X receptor (PXR) signaling pathway (AID 720659; call rule not given here; further: 0% is about no effect).
The target in assay [11] is Nuclear receptor subfamily 1 group I member 2 (Rattus norvegicus) (UniProt Q9R1A7). Description: qHTS assay for small molecule activators of the rat pregnane X receptor (rPXR) signaling pathway (AID 651751; call rule not given here; further: 0% is about no effect). Particulars: rPXR reporter cells, luciferase (One-Glo), 24 h.
Chain of Nuclear receptor subfamily 1 group I member 2 (Rattus norvegicus) (Q9R1A7 whole entry, looked up): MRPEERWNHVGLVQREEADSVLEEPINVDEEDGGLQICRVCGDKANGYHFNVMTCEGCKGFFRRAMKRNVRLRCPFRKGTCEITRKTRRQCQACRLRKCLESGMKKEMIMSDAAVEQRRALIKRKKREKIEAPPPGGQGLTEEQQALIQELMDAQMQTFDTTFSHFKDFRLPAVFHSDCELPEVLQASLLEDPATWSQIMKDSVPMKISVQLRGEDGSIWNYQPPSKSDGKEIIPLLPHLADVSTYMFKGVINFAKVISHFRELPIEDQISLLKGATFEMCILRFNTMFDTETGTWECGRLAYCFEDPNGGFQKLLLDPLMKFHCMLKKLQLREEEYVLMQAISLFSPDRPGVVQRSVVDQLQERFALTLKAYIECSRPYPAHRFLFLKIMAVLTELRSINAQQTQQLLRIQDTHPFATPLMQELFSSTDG
[12] abbreviates: at 20 µM (top of the series), tumour line C.
[13] abbreviates: at 21.2 µM (top of the series), tumour line B.
[14] abbreviates: at 21.2 µM (top of the series), tumour line D.
Setting [15] is: at 21.3 µM (top of the series), tumour line A.
[16] abbreviates: at 45.9 µM (top of the series), tumour line B.
The mark [17] stands for this setting: at 45.9 µM (top of the series), tumour line D.
Setting [18] is: at 46 µM (top of the series), tumour line A.
[19] abbreviates: at 46.1 µM (top of the series), tumour line C.

Structures are written as SMILES. “And” between values parts separate entries of the source, which are not always exact repeats. Equal values may be shown once. Values without a mark were called inactive. Results filed as inconclusive are left out. The source made the active and inactive calls. Unless noted, the call rests on the fitted dose curve; in most records, active means well fitted curve in the direction sought with a large enough effect; inconclusive means small, poorly fitted or top-dose-only effect, or another doubt; inactive means no such curve, though single readings can be large; an effect the other way counts as inactive or inconclusive.

For `Cn1c(=O)c2c(ncn2CC(O)CO)n(C)c1=O` (stereo unspecified), the Potency entry in assay [1], in [2], in assay [3], in assay [4], in [5] and in assay [6] was “inactive” each time. The Potency result in assay [7] and in [9] was “inactive” in each case. The activity, negative = cell killing was 1.09% in assay [8] (setting [12]), 1.11% in assay [8] (setting [13]), 1.54% in [8] (setting [14]) and 3.02% in [8] (setting [15]).
As for `Cc1noc(NS(=O)(=O)c2ccc(N)cc2)c1C`, the Potency entry in assay [1], in assay [2], in assay [3], in [4], in assay [5] and in assay [6] was “inactive” each time. Also, the Potency result in [7] and in assay [9] was “inactive” throughout. The activity, negative = cell killing is -5.33% and -3.65% in assay [8] (setting [16]); -24.3% and -9.55% in assay [8] (setting [17]); -16.5% in [8] (setting [18]); -22.2% and -6.01% in [8] (setting [19]). Further, the compound was called inactive in assay [10].
Regarding `Cc1nnc(NS(=O)(=O)c2ccc(N)cc2)s1`, the Potency result in assay [1], in assay [2], in assay [3], in assay [4], in assay [5] and in [6] was “inactive” in each case. The Potency result in assay [7] is “inactive”. In addition, the activity, negative = cell killing was 4.69% in assay [8] (setting [16]), 17.1% in [8] (setting [17]), 7.16% in assay [8] (setting [18]) and 5.44% in assay [8] (setting [19]). In assay [11], the max response was -0.291%. Further, in assay [10], the call was inactive.
For `CC1(C)[C@H](C(=O)O)N2C(=O)C[C@H]2S1(=O)=O`, the Potency result in [1], in assay [2], in assay [3], in [4], in assay [5] and in assay [6] was “inactive” in each case. Besides, the Potency entry in assay [7] and in [9] was “inactive” each time. Moreover, the activity, negative = cell killing in assay [8] (setting [16]) was 1.79%; in [8] (setting [17]) it was -3.83%; in assay [8] (setting [18]), -4.41%; in assay [8] (setting [19]), 9.89%.
For the compound `CC(C)OC(=O)OCOP(=O)(CO[C@H](C)Cn1cnc2c(N)ncnc21)OCOC(=O)OC(C)C`, the Potency entry in assay [1], in assay [2], in assay [3], in assay [4], in assay [5] and in assay [6] was “inactive” each time. Also, the Potency entry in assay [7] and in [9] was “inactive” each time. In addition, the activity, negative = cell killing in assay [8] (setting [16]) is -7.36%; in assay [8] (setting [17]), -12.2%; in [8] (setting [18]) it was -9.04%; in [8] (setting [19]), -6.09%.
Regarding `CCOCC(O)COc1ccc(NC(=O)CC[S+](C)C)cc1` (stereo unspecified), the Potency entry in [1], in [2], in [3], in assay [4], in [5] and in [6] was “inactive” each time. For the same compound, the Potency result in [7] and in [9] was “inactive” in each case. Further, the activity, negative = cell killing is -7.04% in [8] (setting [16]), -30.9% in [8] (setting [17]), -26.7% in [8] (setting [18]) and -28.1% in assay [8] (setting [19]).
With `CCN(C)C(=O)Oc1cccc([C@H](C)N(C)C)c1`, the Potency result in assay [1], in assay [2], in [3], in [4], in assay [5] and in assay [6] was “inactive” throughout. For the same compound, the Potency entry in [7] and in assay [9] was “inactive” in each case. In addition, the figures for the activity, negative = cell killing in assay [8] (setting [16]), in [8] (setting [17]) and in assay [8] (setting [19]) were -13.1%, -25.1% and -30%, respectively. In addition, the Potency in [8] (tumour line A) was 20 µM (active).
Turning to `O=C(O)c1cn(C2CC2)c2cc(N3CCNCC3)c(F)cc2c1=O`, the Potency result in [1], in assay [2], in assay [3], in assay [4], in [5] and in [6] was “inactive” each time. Besides, the Potency result in assay [7] and in [9] was “inactive” each time. Also, the activity, negative = cell killing in assay [8] (setting [12]) is -4.75%; in assay [8] (setting [13]), -18.6%; in [8] (setting [14]) it was 4.14%.
For the compound `O=C(O)CCn1c2c(c3ccccc31)C[C@H](NS(=O)(=O)c1ccc(F)cc1)CC2`, the Potency entry in assay [1], in assay [2], in assay [3], in assay [4], in [5] and in [6] was “inactive” each time. In addition, the Potency entry in assay [7] and in assay [9] was “inactive” in each case. Also, the activity, negative = cell killing was -3.62% in assay [8] (setting [16]), -7.83% in assay [8] (setting [17]), -16.4% in assay [8] (setting [18]) and -18.1% in assay [8] (setting [19]).
As for `C[C@@H]1CN(c2c(F)c(N)c3c(=O)c(C(=O)O)cn(C4CC4)c3c2F)C[C@H](C)N1`, the Potency entry in [1], in [2], in [3], in assay [4], in assay [5] and in [6] was “inactive” each time. For the same compound, the Potency result in [7] and in assay [9] was “inactive” in each case. The activity, negative = cell killing is -1.03% in assay [8] (setting [16]), -17% in assay [8] (setting [17]), -8% in assay [8] (setting [18]) and -3.77% in assay [8] (setting [19]).
For `C[C@]12C=CC(=O)C=C1CC[C@@H]1[C@@H]2C(=O)C[C@@]2(C)[C@H]1CC[C@]2(O)C(=O)CO`, the Potency result in [1], in [2], in [3], in [4], in assay [5] and in assay [6] was “inactive” in each case. The Potency result in assay [7] and in assay [9] was “inactive” in each case. Moreover, the figures for the activity, negative = cell killing in assay [8] (setting [16]), in assay [8] (setting [17]) and in assay [8] (setting [19]) were -6.23%, 5.45% and -7.06%, respectively.
In the case of `COc1ccccc1OCC(O)COC(N)=O` (stereo unspecified), the Potency entry in assay [1], in assay [2], in assay [3], in assay [4], in [5] and in assay [6] was “inactive” throughout. Also, the Potency entry in [7] and in assay [9] was “inactive” each time. Also, the activity, negative = cell killing in assay [8] (setting [12]) was -0.35%; in assay [8] (setting [13]), -3.25%; in [8] (setting [14]) it was -10.3%; in assay [8] (setting [15]), -18%.
`Cc1ncc([N+](=O)[O-])n1CCO`: the Potency entry in assay [1], in [2], in assay [3], in assay [4], in assay [5] and in assay [6] was “inactive” each time. In [7], the Potency entry was “inactive”. In addition, the activity, negative = cell killing was -7.77% in [8] (setting [16]), 10.9% in assay [8] (setting [17]), -19.2% in assay [8] (setting [18]) and 12.6% in [8] (setting [19]). Moreover, the max response in assay [11] is 6.53%. In addition, the outcome in assay [10] was inactive.
As for `NC(=O)N1c2ccccc2CC(=O)c2ccccc21`, the Potency entry in assay [1], in assay [2], in [3], in assay [4], in assay [5] and in assay [6] was “inactive” each time. For the same compound, the Potency entry in assay [7] and in assay [9] was “inactive” in each case. The figures for the activity, negative = cell killing in [8] (setting [16]), in [8] (setting [17]) and in [8] (setting [19]) were -29.6%, -1.67% and -9.41%, respectively.
Take `CNC1CCCN(c2c(F)cc3c(=O)c(C(=O)O)cn(C4CC4)c3c2OC)C1` (stereo unspecified): the Potency result in assay [1], in [2], in assay [3], in assay [4], in assay [5] and in assay [6] was “inactive” throughout. The Potency entry in assay [7] and in assay [9] was “inactive” each time. The activity, negative = cell killing in assay [8] (setting [16]) is 0.798%; in assay [8] (setting [17]), -8.95%; in assay [8] (setting [18]) it was -37.3%; in assay [8] (setting [19]), -5.21%.
Turning to `CCN[C@H]1C[C@H](C)S(=O)(=O)c2sc(S(N)(=O)=O)cc21`, the Potency entry in [1], in assay [2], in assay [3], in assay [4], in assay [5] and in assay [6] was “inactive” throughout. The Potency entry in assay [7] and in [9] was “inactive” in each case. Also, the activity, negative = cell killing in assay [8] (setting [16]) is -1.09%; in assay [8] (setting [17]) it was 3.44%; in [8] (setting [19]) it was -27%.

The record behind these values is PubChem BioAssay (NCATS).
